HIF act = HIF pathway transcriptional activation; U2OS HRE-luciferase reporter, luminescence; normalized: DMSO 0%, desferrioxamine 100%; 0.32% of 300,000 active; activation, % at 7.5 µM (by protocol);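 active means mean activation of at least 10% of the iron chelator positive control signal, with at least half of replicates also reaching 10%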
GalR3 antag = human GalR3 antagonism; O60755; inhibition, % at 3 µM; 0.44% of 360,000 active; HEK293 GalR3-CNG cAMP membrane potential fluorescence; galR3 body fused to GalR1 C-terminus;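 active means inhibition above the screen-wide average plus 3 SD, cut at about 13% in these data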;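 further: forskolin and galanin both at EC90 stimulate the cells; cAMP rise reported by CNG channel membrane potential dye signal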
Target sequence (O60755 1-299 limits assumed): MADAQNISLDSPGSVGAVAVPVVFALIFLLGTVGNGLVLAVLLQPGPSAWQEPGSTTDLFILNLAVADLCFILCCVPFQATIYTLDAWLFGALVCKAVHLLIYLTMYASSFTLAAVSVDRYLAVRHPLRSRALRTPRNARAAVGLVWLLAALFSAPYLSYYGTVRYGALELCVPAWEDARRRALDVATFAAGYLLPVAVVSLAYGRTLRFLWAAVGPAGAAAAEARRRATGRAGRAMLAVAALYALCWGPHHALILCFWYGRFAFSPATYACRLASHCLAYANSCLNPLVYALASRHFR
SMARCA2 act = increases SMARCA2 function in MMTV reporter cells; MG213 cells, MMTV-luciferase reporter, dexamethasone, overnight; activation, % at 9.1 µM; 1% of 370,000 active; AID 652017; in the data active means activation above about 7.8%
GAA850 FXN act = frataxin GAA850 promoter activation; HEK293 lucGAA850 FXN promoter luciferase reporter, 24 h; percent of 10 µM SAHA response; activation, % at 6 µM; 0.56% of 360,000 active;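 active means activation above the average of all compounds screened plus 3 SD, cutoff fixed separately per campaign, cut at about 7.5% in these data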
Hsp70 act = transcriptional activators of Hsp70; AID 1203; HeLa Hsp70 promoter luciferase reporter, luminescence; scaled: vehicle 0, proteasome-inhibitor control 100%; activation, % at 10 µM; 0.04% of 200,000 active;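 active means activation above the mean across all tested compounds plus 3 SD, cutoff set per campaign, cut at about 5.5% in these data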
GalR3 conf = GalR3 (human) antagonism, confirmation | inhibition, % at 3 µM | shares compounds with GalR3 antag | AID 652245 | 59% of 1,600 active | HEK293 GalR3 CNG cAMP biosensor, membrane potential fluorescence; galR3 fused to GalR1 carboxy tail; challenged with forskolin and galanin at EC90;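 active means inhibition above the primary screen's cutoff, the mean inhibition of all screened compounds plus 3 SD, cut at about 13% in these data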
HEK-CNG parental = parental cell agonism counter-screen for GalR3 antagonists | shares compounds with GalR3 antag | HEK293-CNG parental cells, cAMP membrane potential fluorescence; normalised: DMSO wells 0%, forskolin wells 100% | activation, % at 3 µM | 10% of 1,600 active; in the data active means activation above about 1.3%
Hits are given with their value; – = inactive; · = no result given. In the library only some 2.2% were active in any assay of this set; here they are far more common.

SMILES	HIF act	GalR3 antag	SMARCA2 act	GAA850 FXN act	Hsp70 act	GalR3 conf	HEK-CNG parental
CCOC(=O)[C@@]12CCC3=C1N(CCC3)C(=O)[C@H](CC(=O)NCCCN1CCCC1=O)C2	·	·	–	·	·	·	·
CCCCOc1ccc(C(=O)Nc2ccncc2)cc1	–	57	–	–	–	102	–
COc1cc(NC(=O)c2ccccc2)c(C)cc1NC(=O)CSc1nnc(-c2ccccc2F)n1-c1ccc(C)cc1	·	·	–	·	·	·	·
COC(=O)COc1cccc(NC(=O)c2cccc(C)c2)c1	–	19.8	–	–	–	57.1	–
OC(c1ccc(F)c(F)c1)c1nc(-c2ccncc2)cs1 (stereo not given)	·	–	–	–	·	·	·
ON=Cc1ccnc2ccccc12	·	–	–	–	·	·	·
COc1ccc(C2=NN(c3nc(C(=O)O)cs3)C(O)(C(F)(F)F)C2)c(OC)c1 (stereo not given)	–	66	–	–	–	74	–
COc1cc(C2N=C(c3ccccc3)NO2)cc(Br)c1O (stereo not given)	–	–	–	–	–	·	·
O=C(Cn1nc(-c2ccccc2)c2ccccc2c1=O)Nc1ccc(O)cc1	–	14	–	–	·	–	–
COc1ccc(-n2c(C)cc(C(=O)COC(=O)Cn3cnc4ccccc43)c2C)cc1	–	100	–	–	–	89	–
CCOc1cc(CNc2ccc3c(c2)OCCO3)cc(Br)c1OC	–	·	–	–	–	–	–
CCOc1c(Br)cc(CNc2ccc3c(c2)OCCO3)cc1OC	–	–	–	–	–	·	·
CC(=O)c1cc(-c2cc3ccccc3o2)c(=O)n2c1CCC2	·	·	–	·	·	·	·
O=C(Nc1ccc(Oc2ccccc2)cc1)c1csc([C@H]2C[C@H](O)[C@@H](CO)O2)n1	·	84	–	–	·	109	–
Cc1cc(CNC(=O)Cc2ccccc2)c2ccccc2n1	–	–	–	–	–	·	·
COc1ccc(C(=O)C(CN2CCOCC2)c2ccccc2)cc1F (stereo not given)	–	28	–	–	–	–	–
CCOC(=O)[C@@]12CCCC3=C1N(CCC3)C(=O)[C@H]2CC(=O)NCc1cccs1	·	·	–	·	·	·	·
COc1ccc(CN2CCC(C(=O)Nc3ccc(Oc4ccccc4)nc3)CC2)cc1F	–	62	–	–	·	101	–
CCCCC[C@@H](/C=C/C1C(=O)C=C[C@H]1C/C=C\CCCC(=O)O)OC(C)=O (stereo not given in full)	·	100	–	–	·	98	–
OC(c1ccc(F)cc1)c1nc(-c2ccncc2)cs1 (stereo not given)	·	13	–	–	·	32	–
Cc1ccc(S(C)(=O)=NC(=O)NC(=O)c2c(F)cccc2Cl)cc1 (stereo not given)	–	14	–	–	·	–	–
COc1cccc2[nH]c3c(N4CCC(C)CC4)ncnc3c12	–	86	–	–	–	96	–
COc1ccc(N/C(=C\C(=O)c2ccccc2)c2ccccc2)cc1OC	·	–	–	·	·	·	·
COC(=O)C1CN(Cc2ccccc2)CCS(=O)(=O)N1Cc1cn(Cc2ccccc2Br)nn1 (stereo not given)	·	·	–	·	·	·	·
CC(=O)CC[C@H]1CC[C@]2(CCCN(C(=O)C3CCCCC3)C2)O1	·	·	–	·	·	·	·
SMILES	HIF act	GalR3 antag	SMARCA2 act	GAA850 FXN act	Hsp70 act	GalR3 conf	HEK-CNG parental
Cc1ccc(-c2sc(C(=O)NN)c(C)c2C#N)cc1	–	27	–	–	·	25	–
O=C(Nc1ccc(N2CCN(C(=O)c3ccc(Cl)cc3)CC2)cc1)c1ccc([N+](=O)[O-])o1	–	–	–	–	–	·	·
COc1ccccc1OCC(O)Cn1c(Br)nc2c1c(=O)[nH]c(=O)n2C (stereo not given)	·	–	–	–	–	·	·
CCCCc1c(C)nc(Nc2ccc(OC)cc2)[nH]c1=O	–	28	–	–	–	–	–
O=C(N/N=C/c1cc2ccccc2nc1Cl)[C@H]1C[C@@H]1c1ccccc1	–	–	–	–	–	·	·
CCC(C)C(=O)Nn1c(C2CC2)nc2cc(OC)c(OC)cc2c1=O (stereo not given)	–	25	–	–	–	29	–
Cc1nc(NC(=O)/C=C/c2ccc(F)cc2)sc1C(=O)N(C)C	–	–	–	–	–	·	·
